# Assay results from PubChem BioAssay (NCATS).
# Unmarked numbers belong to inactive results. Inconclusive results are not listed. Activity calls are given as the source filed them. Unless noted, calls follow the shape of the dose curve; as a rule, active = well fitted curve in the direction sought with a large enough effect; inconclusive = small, poorly fitted or top-dose-only effect, or another doubt; inactive = no such curve, though single readings can be large; an effect the other way counts as inactive or inconclusive.
# System: not listed separately
# Assay: Validation screen for small molecules that induce genotoxicity in human embryonic kidney (HEK293T) cells expressing luciferase-tagged ELG1 (AID 493106); also: 0% is about no effect
# Details: luminescence; series mostly up to 46.1 µM; activity change, positive = ELG1 induction: at the top concentration
# Method in brief: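 Luminescence from an ELG1-luciferase fusion serves as the read-out, rising when genetic stress elevates ELG1 protein. HEK293T reporter cells (2,000 per well) received 23 nL compound, incubated 16 hr at 37 °C, then ONE-Glo for 30 min at room temperature.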
row,Compound,"activity change, positive = ELG1 induction"
1,NC(=O)N1c2ccccc2C=Cc2ccccc21,-3.43%
2,CCCCCN(CCCCC)C(=O)C(CCC(=O)O)NC(=O)c1ccc(Cl)c(Cl)c1 (stereo not given),-8.85%
3,CN(C)CC[C@@H](c1ccc(Br)cc1)c1ccccn1,-3.76%
4,C[N+](C)(C)CCOC(=O)CCC(=O)OCC[N+](C)(C)C,-5.51%
5,O=C1NCN(c2ccccc2)C12CCN(CCCC(c1ccc(F)cc1)c1ccc(F)cc1)CC2,-6.47%
6,C[N+](C)(C)CCCCCCCCCC[N+](C)(C)C,-4.48%
7,COc1ccc(CN(CCN(C)C)c2ccccn2)cc1,-8.1%
8,CC[N+](C)(C)c1cccc(O)c1,1.81%
9,CC1=C(C)C(=O)C(CCCCC#CCCCC#CCO)=C(C)C1=O,-11.3%
10,O=C(O)CN(CCN(CC(=O)O)CC(=O)O)CCN(CC(=O)O)CC(=O)O,3.55%
11,CC(C)COCC(CN(Cc1ccccc1)c1ccccc1)N1CCCC1 (stereo not given),2.47%
12,CCCCNc1c(C(=O)OCC)c(C)nc2c1cnn2CC,-9.39%
13,O=C(CCCN1CCC(O)(c2cccc(C(F)(F)F)c2)CC1)c1ccc(F)cc1,-11.5%
14,CC1=NS(=O)(=O)c2cc(Cl)ccc2N1,-11.8%
15,Cc1nc2c([nH]1)c(=O)n(C)c(=O)n2Cc1ccco1,2.68%
16,COC(=O)[C@@H](N)Cc1ccc(O)c(O)c1,-7.31%
17,C[C@]12C=CC(=O)C=C1CC[C@H]1[C@@H]3C[C@@H](O)[C@](O)(C(=O)CO)[C@@]3(C)C[C@H](O)[C@@]12F,6.92%
18,Nc1c2c(nc3ccccc13)CCCC2O (stereo not given),-6.74%
19,CC(=O)Nc1nnc(S(N)(=O)=O)s1,-6.2%
20,CC(N=C(NC#N)Nc1ccncc1)C(C)(C)C (stereo not given),-10.4%
21,Cc1ccc(=O)n(-c2ccccc2)c1,-3.64%
22,OC(CCN1CCCCC1)(c1ccccc1)C1CCCCC1 (stereo not given),-12.6%
23,Cc1nc2sccn2c(=O)c1CCN1CCC(=C(c2ccc(F)cc2)c2ccc(F)cc2)CC1,-10.7%
24,CCN(CC)CCNC(=O)c1cc(S(C)(=O)=O)ccc1OC,-4.81%

# Molecular target: ATPase family AAA domain-containing protein 5 (Homo sapiens) (UniProt Q96QE3)
# Assay: Validation screen for small molecules that inhibit ELG1-dependent DNA repair in human embryonic kidney (HEK293T) cells expressing luciferase-tagged ELG1 (AID 493107); also: nearly all actives have a fitted effect of over 70% in size; also: potency is read from the fitted curve at half-maximal effect;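 as to activity change, negative = decrease: cells co-treated with the DNA-damaging agent 5-fluorouridine alongside compound; % is scaled to controls: 0 for no effect and ±100 for the full control effect; inhibitors lower the ELG1-luciferase luminescence signal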
# Details: HEK293T ELG1-luciferase level, luminescence, 5-fluorouridine co-treatment, 16 h; series mostly up to 46.1 µM; activity change, negative = decrease: at the top concentration
# Method in brief: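 Luminescence from ONE-Glo, developed 30 min at room temperature, served as read-out of ELG1-luciferase levels. Beforehand, reporter HEK293T cells received 5-fluorouridine plus test compound for 16 hr at 37 °C.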
# ATPase family AAA domain-containing protein 5 (Homo sapiens), sequence (Q96QE3 whole entry, looked up, the tested form may be a part): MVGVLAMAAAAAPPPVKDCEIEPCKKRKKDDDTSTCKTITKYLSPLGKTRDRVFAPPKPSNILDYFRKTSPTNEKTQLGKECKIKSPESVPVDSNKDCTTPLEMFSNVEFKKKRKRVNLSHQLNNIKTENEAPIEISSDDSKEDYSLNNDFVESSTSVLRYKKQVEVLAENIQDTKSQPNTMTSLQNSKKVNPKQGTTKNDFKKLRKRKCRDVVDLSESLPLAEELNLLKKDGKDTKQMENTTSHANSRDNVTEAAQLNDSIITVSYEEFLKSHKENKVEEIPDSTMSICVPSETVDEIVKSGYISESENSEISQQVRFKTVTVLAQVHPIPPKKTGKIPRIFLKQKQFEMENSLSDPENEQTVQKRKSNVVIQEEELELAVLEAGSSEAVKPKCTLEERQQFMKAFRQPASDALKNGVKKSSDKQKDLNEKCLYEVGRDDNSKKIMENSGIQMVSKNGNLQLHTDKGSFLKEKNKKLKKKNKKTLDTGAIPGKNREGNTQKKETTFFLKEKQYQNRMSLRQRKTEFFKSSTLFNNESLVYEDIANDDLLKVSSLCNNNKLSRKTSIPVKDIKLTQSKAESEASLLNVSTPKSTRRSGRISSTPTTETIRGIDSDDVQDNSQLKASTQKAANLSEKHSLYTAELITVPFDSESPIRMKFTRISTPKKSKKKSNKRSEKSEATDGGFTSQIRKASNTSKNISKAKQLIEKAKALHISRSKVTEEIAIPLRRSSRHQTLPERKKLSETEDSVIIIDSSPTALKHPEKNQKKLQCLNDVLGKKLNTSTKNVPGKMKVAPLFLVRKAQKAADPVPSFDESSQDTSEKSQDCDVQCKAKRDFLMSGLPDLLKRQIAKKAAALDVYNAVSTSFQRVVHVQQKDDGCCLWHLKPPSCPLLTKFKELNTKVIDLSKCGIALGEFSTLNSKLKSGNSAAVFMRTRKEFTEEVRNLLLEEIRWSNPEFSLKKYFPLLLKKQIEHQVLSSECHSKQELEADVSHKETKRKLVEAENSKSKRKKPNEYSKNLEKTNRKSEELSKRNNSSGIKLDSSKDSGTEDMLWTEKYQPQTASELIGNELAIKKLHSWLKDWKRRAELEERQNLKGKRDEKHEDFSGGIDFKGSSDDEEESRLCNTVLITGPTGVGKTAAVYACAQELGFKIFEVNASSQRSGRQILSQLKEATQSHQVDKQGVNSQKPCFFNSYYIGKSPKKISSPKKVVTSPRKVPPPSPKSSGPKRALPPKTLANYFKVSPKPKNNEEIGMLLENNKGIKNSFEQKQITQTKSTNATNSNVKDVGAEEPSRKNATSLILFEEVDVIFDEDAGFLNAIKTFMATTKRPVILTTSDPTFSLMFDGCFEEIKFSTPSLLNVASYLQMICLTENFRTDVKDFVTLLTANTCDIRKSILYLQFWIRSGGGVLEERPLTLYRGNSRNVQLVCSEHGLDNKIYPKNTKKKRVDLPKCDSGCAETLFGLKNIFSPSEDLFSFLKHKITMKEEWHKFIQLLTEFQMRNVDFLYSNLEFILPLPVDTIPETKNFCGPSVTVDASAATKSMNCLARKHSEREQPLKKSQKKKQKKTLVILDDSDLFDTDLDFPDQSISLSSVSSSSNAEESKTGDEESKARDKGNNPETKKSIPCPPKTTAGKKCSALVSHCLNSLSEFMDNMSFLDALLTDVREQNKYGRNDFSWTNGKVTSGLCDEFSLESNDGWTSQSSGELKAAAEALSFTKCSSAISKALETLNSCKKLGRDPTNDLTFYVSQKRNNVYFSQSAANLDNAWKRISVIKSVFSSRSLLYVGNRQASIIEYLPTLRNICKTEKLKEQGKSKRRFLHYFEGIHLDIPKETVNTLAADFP
Compound,Potency,"activity change, negative = decrease"
COc1cc2c(cc1OC)-c1cc(=Nc3c(C)cc(C)cc3C)n(C)c(=O)n1CC2,13 µM (active),–
COCCc1ccc(OCC(O)CNC(C)C)cc1 (stereo not given),–,1.76%
NC(=O)N1c2ccccc2C=Cc2ccccc21,–,10%
CCCCCN(CCCCC)C(=O)C(CCC(=O)O)NC(=O)c1ccc(Cl)c(Cl)c1 (stereo not given),–,10.4%
NC(N)=NC(=O)Cc1c(Cl)cccc1Cl,–,-21%
CN(C)CC[C@@H](c1ccc(Br)cc1)c1ccccn1,–,27.5%
CNCCC(Oc1ccccc1OC)c1ccccc1 (stereo not given),–,2.43%
C[N+](C)(C)CCOC(=O)CCC(=O)OCC[N+](C)(C)C,–,9.13%
NC(N)=N/N=C/c1c(Cl)cccc1Cl,–,5.4%
O=C1NCN(c2ccccc2)C12CCN(CCCC(c1ccc(F)cc1)c1ccc(F)cc1)CC2,25.9 µM (active),–
C[N+](C)(C)CCCCCCCCCC[N+](C)(C)C,–,-1.34%
CC[N+](C)(C)c1cccc(O)c1,–,14.4%
c1cnc(N2CCN(Cc3ccc4c(c3)OCO4)CC2)nc1,–,18.1%
CCN1CCc2nc(N)oc2CC1,–,-6.11%
O=C(O)CN(CCN(CC(=O)O)CC(=O)O)CCN(CC(=O)O)CC(=O)O,–,-0.122%
CC1=NS(=O)(=O)c2cc(Cl)ccc2N1,–,-3.12%
COC(=O)[C@@H](N)Cc1ccc(O)c(O)c1,–,-12.9%
C[C@]12C=CC(=O)C=C1CC[C@H]1[C@@H]3C[C@@H](O)[C@](O)(C(=O)CO)[C@@]3(C)C[C@H](O)[C@@]12F,–,10.5%
Nc1c2c(nc3ccccc13)CCCC2O (stereo not given),–,-10.9%
CC(=O)Nc1nnc(S(N)(=O)=O)s1,–,-3.12%
CC(N=C(NC#N)Nc1ccncc1)C(C)(C)C (stereo not given),–,-29.5%
c1ccc2c(c1)CCCC2C1=NCCN1 (stereo not given),–,-9.69%
CC(=O)OC(C)C[N+](C)(C)C (stereo not given),–,-4.68%
Cc1ccc(=O)n(-c2ccccc2)c1,–,-4.98%
OC(CCN1CCCCC1)(c1ccccc1)C1CCCCC1 (stereo not given),–,-1.09%
CCN(CC)CCNC(=O)c1cc(S(C)(=O)=O)ccc1OC,–,1.47%

# Molecular target: Thyrotropin-releasing hormone receptor (Homo sapiens) (UniProt P34981)
# Assay: qHTS for Small Molecule Agonists and Allosteric Enhancers of Human TRH Receptor: Validation Screen for Agonists (AID 493127;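 active = calcium activation more than 3 SD above the typical response in the agonist read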;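 also: intracellular calcium rise by fluo-8 fluorescence before TRH EC20 addition; 0% is about no effect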)
# Details: TRH receptor agonist cell assay; at 2 µM; hits give high values
# Method in brief: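 Cells 2000/well, 10% FCS, 18 h 33.5C/5% CO2 → fluo-8 Ca dye, RT 30 min–1.5 h → FDSS baseline 10 × 1 s → compound added → 230 cycles (1 s/cycle) agonist mode. TRH controls.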
# Thyrotropin-releasing hormone receptor (Homo sapiens), sequence (P34981 whole entry, looked up): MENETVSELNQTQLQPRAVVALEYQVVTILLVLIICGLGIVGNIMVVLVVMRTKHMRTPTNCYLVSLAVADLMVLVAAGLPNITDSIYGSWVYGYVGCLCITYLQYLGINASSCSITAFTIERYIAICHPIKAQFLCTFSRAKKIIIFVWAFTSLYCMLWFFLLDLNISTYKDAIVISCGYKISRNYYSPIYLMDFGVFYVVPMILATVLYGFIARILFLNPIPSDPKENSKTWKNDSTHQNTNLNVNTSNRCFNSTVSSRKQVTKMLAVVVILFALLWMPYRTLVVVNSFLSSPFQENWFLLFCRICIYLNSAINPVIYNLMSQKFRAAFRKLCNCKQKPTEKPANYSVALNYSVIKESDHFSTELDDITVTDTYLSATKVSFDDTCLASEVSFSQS
row,Compound,activation
1,COc1cc2c(cc1OC)-c1cc(=Nc3c(C)cc(C)cc3C)n(C)c(=O)n1CC2,-6.75%
2,NC(=O)N1c2ccccc2C=Cc2ccccc21,0.625%
3,CCCCCN(CCCCC)C(=O)C(CCC(=O)O)NC(=O)c1ccc(Cl)c(Cl)c1 (stereo not given),1%
4,NC(N)=NC(=O)Cc1c(Cl)cccc1Cl,1.44%
5,CNCCC(Oc1ccccc1OC)c1ccccc1 (stereo not given),2.38%
6,C[N+](C)(C)CCOC(=O)CCC(=O)OCC[N+](C)(C)C,0.188%
7,NC(N)=N/N=C/c1c(Cl)cccc1Cl,-6.19%
8,O=C1NCN(c2ccccc2)C12CCN(CCCC(c1ccc(F)cc1)c1ccc(F)cc1)CC2,0.75%
9,COc1ccc(CN(CCN(C)C)c2ccccn2)cc1,1.25%
10,c1cnc(N2CCN(Cc3ccc4c(c3)OCO4)CC2)nc1,-3.31%
11,CC1=C(C)C(=O)C(CCCCC#CCCCC#CCO)=C(C)C1=O,-4.88%
12,CCN1CCc2nc(N)oc2CC1,0.875%
13,O=C(O)CN(CCN(CC(=O)O)CC(=O)O)CCN(CC(=O)O)CC(=O)O,1.81%
14,CC(C)COCC(CN(Cc1ccccc1)c1ccccc1)N1CCCC1 (stereo not given),0.812%
15,O=C(CCCN1CCC(O)(c2cccc(C(F)(F)F)c2)CC1)c1ccc(F)cc1,3.56%
16,Cc1nc2c([nH]1)c(=O)n(C)c(=O)n2Cc1ccco1,0.812%
17,COC(=O)[C@@H](N)Cc1ccc(O)c(O)c1,1%
18,Nc1c2c(nc3ccccc13)CCCC2O (stereo not given),1.62%
19,CN(C(=O)CCCOc1ccc2[nH]c(=O)ccc2c1)C1CCCCC1,1.44%
20,CCOC(=O)C1=C(C)NC(C)=C(C(=O)OC)C1c1cccc(Cl)c1Cl (stereo not given),1.12%
21,CC(=O)Nc1nnc(S(N)(=O)=O)s1,1.38%
22,CC(N=C(NC#N)Nc1ccncc1)C(C)(C)C (stereo not given),0.125%
23,c1ccc2c(c1)CCCC2C1=NCCN1 (stereo not given),1.25%
24,Cc1ccc(=O)n(-c2ccccc2)c1,0.875%
25,CCN(CC)CCNC(=O)c1cc(S(C)(=O)=O)ccc1OC,0.0625%
